# Source: PubChem BioAssay (Tox21)
# Where “and” joins values, the source holds several entries; their conditions need not be identical. Equal values may be shown once. Results filed as inconclusive are left out. A call without a number means that no potency is given here. A structure can be active in one record and inactive in another. Calls of active or inactive are those of the source. Unless noted, calls come from the whole dose curve; as a rule, active = well fitted curve in the direction sought with a large enough effect in the repeat runs; inconclusive = weak or mixed curves; inactive = no such curve, though single readings can be large; an effect the other way counts as inactive or inconclusive.
# Experiments:
# [1] = target: Progesterone receptor (Homo sapiens) (UniProt P06401); test: qHTS assay to identify small molecule agonists of the progesterone receptor (PR) signaling pathway (AID 1346784; calls by dose curve; note: nearly all actives have a fitted effect of over 30% in size)
# Sequence of Progesterone receptor (Homo sapiens) (P06401 whole entry, looked up): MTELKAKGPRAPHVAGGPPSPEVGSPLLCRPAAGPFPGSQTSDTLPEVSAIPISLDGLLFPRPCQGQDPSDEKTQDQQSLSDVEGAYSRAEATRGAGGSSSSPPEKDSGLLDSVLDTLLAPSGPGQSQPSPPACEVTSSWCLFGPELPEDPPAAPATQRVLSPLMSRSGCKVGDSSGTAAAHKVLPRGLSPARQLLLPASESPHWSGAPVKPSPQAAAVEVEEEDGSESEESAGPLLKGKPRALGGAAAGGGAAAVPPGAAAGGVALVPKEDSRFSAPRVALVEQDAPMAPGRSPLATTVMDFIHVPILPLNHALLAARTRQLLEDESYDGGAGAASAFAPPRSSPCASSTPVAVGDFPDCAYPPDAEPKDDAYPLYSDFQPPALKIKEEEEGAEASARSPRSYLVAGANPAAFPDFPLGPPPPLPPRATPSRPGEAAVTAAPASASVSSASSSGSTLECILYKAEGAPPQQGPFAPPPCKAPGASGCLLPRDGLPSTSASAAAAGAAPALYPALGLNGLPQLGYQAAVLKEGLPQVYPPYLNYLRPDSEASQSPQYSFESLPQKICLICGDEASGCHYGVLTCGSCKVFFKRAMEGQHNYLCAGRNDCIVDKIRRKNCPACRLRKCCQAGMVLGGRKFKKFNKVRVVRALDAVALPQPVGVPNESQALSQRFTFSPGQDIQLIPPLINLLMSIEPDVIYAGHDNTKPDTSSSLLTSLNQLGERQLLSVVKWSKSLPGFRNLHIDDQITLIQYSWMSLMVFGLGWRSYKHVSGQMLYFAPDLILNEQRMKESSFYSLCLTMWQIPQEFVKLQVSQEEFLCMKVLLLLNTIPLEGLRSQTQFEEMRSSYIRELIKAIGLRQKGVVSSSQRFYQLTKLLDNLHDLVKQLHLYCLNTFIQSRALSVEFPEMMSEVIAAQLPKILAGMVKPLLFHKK
# Summary of the method: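 Cells (PR-UAS-bla HEK 293T, GripTite) were plated in assay medium containing 2% charcoal-stripped FBS and incubated 6 hr. Test compounds in DMSO were added for 16 hr at 37C. FRET substrate was then loaded for 2 hr at room temperature before fluorescence reading.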
# [2] = qHTS assay to identify small molecule antagonists of the progesterone receptor (PR) signaling pathway - cell viability counter screen (AID 1346798); note: nearly all actives have a fitted effect of over 50% in size; note: potency is the fitted concentration of half-maximal effect; for activity change, negative = cytotoxicity: series mostly up to about 92 µM
# Summary of the method: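 Counter screen for cytotoxicity: viability of PR-UAS-bla HEK293T cells was measured with CellTiter-Glo luminescence following 16 hr compound exposure in the presence of R5020.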
# [3] = qHTS assay to identify small molecule agonists of the progesterone receptor (PR) signaling pathway - cell viability counter screen (AID 1346799; calls by dose curve; note: nearly all actives have a fitted effect of over 45% in size; note: potency is the fitted concentration of half-maximal effect)
# Summary of the method: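 Cells (PR-UAS-bla HEK293T) are plated at 3,000/well in 2% charcoal-stripped FBS medium, rested 6 hr, dosed and incubated 16 hr at 37C. CellTiter-Glo is then added and luminescence measured after 30 min at room temperature.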
# [4] = qHTS assay to identify small molecule agonists of the TGF-beta/Smad signaling pathway - cell viability counter screen (AID 1346829); note: top concentration of the series differs between compounds; nearly all actives have a fitted effect of over 45% in size
# Summary of the method: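 After overnight seating at 37 C and 5% CO2, reporter cells got compounds for 5 hr and FRET substrate for 2 hr; cell viability then came from CellTiter-Glo luminescence.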
# [5] = qHTS assay to identify small molecule agonists of the TGF-beta/Smad signaling pathway (AID 1346859; active = well fitted activation curve with a large enough effect in the signal ratio in the repeat runs, not every such curve was filed as active; the % refers to the signal ratio; note: series mostly up to about 77 µM)
# Summary of the method: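 Reporter line: HEK 293T with stably integrated SBE-controlled beta-lactamase. Compound exposure lasts 5 hr at 37 C and 5% CO2; substrate loading follows for 2 hr at room temperature, with emission read at 460 and 530 nm.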
# [6] = target: Thyrotropin-releasing hormone receptor (Homo sapiens) (UniProt P34981); test: qHTS assay to identify small molecule antagonists of the thyrotropin-releasing hormone receptor (TRHR) signaling pathway (AID 1346877; active = well fitted inhibition curve with a large enough effect in the repeat runs, not every such curve was filed as active; note: series mostly up to about 51 µM)
# Sequence of Thyrotropin-releasing hormone receptor (Homo sapiens) (P34981 whole entry, looked up): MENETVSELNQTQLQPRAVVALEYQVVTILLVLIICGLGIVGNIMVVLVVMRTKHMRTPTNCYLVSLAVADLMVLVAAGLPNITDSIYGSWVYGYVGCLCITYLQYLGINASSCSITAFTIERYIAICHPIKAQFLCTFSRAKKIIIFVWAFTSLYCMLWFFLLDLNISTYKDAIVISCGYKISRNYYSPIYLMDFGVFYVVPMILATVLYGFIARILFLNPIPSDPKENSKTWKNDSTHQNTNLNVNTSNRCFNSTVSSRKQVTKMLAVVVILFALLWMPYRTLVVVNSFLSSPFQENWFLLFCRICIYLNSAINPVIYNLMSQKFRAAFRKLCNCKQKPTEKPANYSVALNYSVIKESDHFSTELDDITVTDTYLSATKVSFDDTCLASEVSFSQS
# Summary of the method: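 Overnight-plated (18 h, 37 °C) HEK293 cells expressing TRHR were dye-loaded 2 h, treated with compound, then stimulated with TRH at 1 nM final. Fluorescence intensity was captured every second for 3 min.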
# [7] = target: Thyrotropin-releasing hormone receptor (Homo sapiens) (UniProt P34981); test: qHTS assay to identify small molecule agonists of the thyrotropin-releasing hormone receptor (TRHR) signaling pathway (AID 1346891; calls by dose curve;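 note: HEK293 cells expressing TRHR with calcium dye readout; series mostly up to about 58 µM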)
# Summary of the method: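 Cells: TRHR-Hek293, seeded and incubated 18 h. Dye loading: 2 h at 37 °C. Compound added from DMSO stock by pin tool. Read-out: kinetic calcium fluorescence over 3 min.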
# [8] = qHTS assay to identify small molecule agonists of the estrogen receptor alpha (ER-alpha) signaling pathway in the presence of an antagonist - cell viability counter screen (AID 1259386);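 note: cells exposed to compounds for 22 h at 37 °C before the viability read; nearly all actives have a fitted effect of over 30% in size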; note: potency is the fitted concentration of half-maximal effect; for activity change, negative = cytotoxicity: series mostly up to about 92 µM
# Summary of the method: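 The test measures whether compounds kill ER-alpha reporter cells (VM7Luc4E2) under antagonist co-treatment (ICI-182,780, 10.0nM). Fluorescence from CellTiter-Fluor is read after a 22hr exposure.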
# [9] = qHTS assay to identify small molecule antagonists of the TGF-beta/Smad signaling pathway - cell viability counter screen (AID 1346824); note: nearly all actives have a fitted effect of over 50% in size; note: potency is the fitted concentration of half-maximal effect
# Summary of the method: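 SBE-bla HEK 293T cells, incubated overnight, then compound plus 0.25 ng/mL TGF-beta1 (stock added) for 5 hr at 37 C. Viability was read in the same wells by CellTiter-Glo luminescence after 30 min at room temperature.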
# [10] = target: Progesterone receptor (Homo sapiens) (UniProt P06401); test: qHTS assay to identify small molecule antagonists of the progesterone receptor (PR) signaling pathway (AID 1346795; active = well fitted inhibition curve with a large enough effect in the signal ratio in the repeat runs, not every such curve was filed as active; the % refers to the signal ratio; note: potency is the fitted concentration of half-maximal effect)
# Summary of the method: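 Antagonist mode: compounds tested against 1 nM (final) promegestone stimulation in HEK293T cells expressing PR-UAS-bla reporter, 16 hr at 37C, 5% CO2; beta-lactamase activity detected via B/G FRET substrate after 2 hr at room temperature.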
smiles,measurement,setting,value
CC(C)(C)NCC(O)c1cc(Cl)c(N)c(C(F)(F)F)c1 (stereo not given),Potency,[1],inactive
same,Potency,[2],inactive
same,Potency,[3],inactive
same,Potency,[4],inactive
same,outcome,[5],inactive
same,Potency,[6],inactive
same,outcome,[7],inactive
NP(N)(=O)NC(=O)c1ccc(F)cc1,Potency,[8],inactive
same,Potency,[2],inactive
same,Potency,[3],inactive
same,Potency,[9],inactive
same,outcome,[5],inactive
same,Potency,[6],inactive
same,outcome,[7],inactive
O=[N+]([O-])O[C@H]1CO[C@H]2[C@@H]1OC[C@H]2O[N+](=O)[O-],Potency,[8],inactive
same,Potency,[3],inactive
same,Potency,[9],inactive
same,Potency,[4],inactive
same,outcome,[5],inactive
same,Potency,[6],inactive
same,outcome,[7],inactive
CC(C)[C@@H](C(=O)O[C@@H](C#N)c1cccc(Oc2ccccc2)c1)c1ccc(Cl)cc1,Potency,[8],inactive
same,Potency,[2],inactive
same,Potency,[9],inactive
same,Potency,[4],inactive
same,outcome,[5],inactive
CCOP(=S)(OCC)SCSc1cc(Cl)ccc1Cl,Potency,[8],inactive
same,Potency,[3],inactive
same,Potency,[9],inactive
same,Potency,[4],inactive
same,outcome,[5],inactive
same,Potency,[6],inactive
same,outcome,[7],inactive
Cc1nc2ccccc2c(=O)n1-c1ccccc1Cl,Potency,[1],inactive
same,Potency,[2],inactive
same,Potency,[3],inactive
same,Potency,[9],inactive
same,Potency,[4],inactive
same,outcome,[5],inactive
same,Potency,[6],inactive
same,outcome,[7],inactive
CC(C)c1ccc(NC(=O)N(C)C)cc1,Potency,[8],inactive
same,Potency,[2],inactive
same,Potency,[3],inactive
same,Potency,[9],inactive
same,Potency,[4],inactive
same,outcome,[5],inactive
same,Potency,[6],inactive
same,outcome,[7],inactive
C=CCOC(=O)C(C)(C)OC(=O)c1cc(-n2c(=O)cc(C(F)(F)F)n(C)c2=O)ccc1Cl,Potency,[8],inactive
same,Potency,[2],inactive
same,Potency,[3],inactive
same,Potency,[9],inactive
same,outcome,[5],inactive
same,Potency,[6],inactive
same,outcome,[7],inactive
C[N+](C)(C)CCOC(=O)C(O)(c1ccccc1)c1ccccc1,Potency,[8],inactive
same,Potency,[2],inactive
same,Potency,[3],inactive
same,Potency,[9],inactive
same,Potency,[4],inactive
same,outcome,[5],inactive
same,Potency,[6],inactive
same,outcome,[7],inactive
Cc1ccc(N)c(C)c1,Potency,[8],inactive
same,Potency,[2],inactive
same,Potency,[3],inactive
same,Potency,[9],inactive
same,Potency,[4],inactive
same,outcome,[5],inactive
same,Potency,[6],inactive
same,outcome,[7],inactive
CCCCCCCCn1sccc1=O,Potency,[10],34.4 µM (active) and 1.43 µM (active)
same,Potency,[2],48.7 µM (active) and 1.14 µM (active)
same,Potency,[3],43.4 µM (active)
same,Potency,[9],49.1 µM (active) and 51.3 µM (active)
same,outcome,[5],inactive
same,outcome,[7],inactive
CN(C)c1ccc(N=O)cc1,Potency,[8],68.8 µM (active) and 61.1 µM (active)
same,Potency,[2],38.7 µM (active) and 48.6 µM (active)
same,Potency,[3],inactive
same,Potency,[9],inactive
same,Potency,[4],inactive
same,outcome,[5],inactive
same,Potency,[6],inactive
same,outcome,[7],inactive
O=C(N[C@H]1CN2CCC1CC2)c1ccc2c(c1)OCCO2,Potency,[2],inactive
same,Potency,[3],inactive
same,Potency,[4],inactive
same,outcome,[5],inactive
same,Potency,[6],inactive
same,outcome,[7],inactive
[Cl-].[Cl-].[Hg+2],Potency,[8],54.2 µM (active) and 27.3 µM (active)
same,Potency,[2],4.83 µM (active) and 2.43 µM (active)
same,Potency,[3],5.42 µM (active) and 2.17 µM (active)
same,outcome,[5],inactive
C[C@]12CC[C@H]3[C@@H](CCC4=CC(=O)CC[C@@H]43)[C@@H]1CC[C@@H]2OC(=O)CCc1ccccc1,Potency,[8],inactive
same,Potency,[2],inactive
same,Potency,[9],inactive
same,Potency,[4],inactive
same,outcome,[5],inactive
Nc1ccccc1C(=O)OCC(O)CO (stereo not given),Potency,[8],inactive
same,Potency,[2],inactive
same,Potency,[3],inactive
same,Potency,[9],inactive
same,Potency,[4],inactive
same,outcome,[5],inactive
same,Potency,[6],inactive
same,outcome,[7],inactive
CC(O)CN1CCN(CC(=O)[O-])CCN(CC(=O)[O-])CCN(CC(=O)[O-])CC1.[Gd+3] (stereo not given),Potency,[8],inactive
same,Potency,[2],inactive
same,Potency,[3],inactive
same,outcome,[5],inactive
same,Potency,[6],inactive
same,outcome,[7],inactive
CC(C)c1ccc(OP(=O)(Oc2ccc(C(C)C)cc2)Oc2ccc(C(C)C)cc2)cc1,Potency,[8],inactive
same,Potency,[2],30.6 µM (active)
same,Potency,[3],inactive and 30.6 µM (active)
same,Potency,[4],inactive
same,outcome,[5],inactive
same,Potency,[6],inactive
same,outcome,[7],inactive
O=C(O)C(F)(F)C(F)(F)C(F)(F)C(F)(F)C(F)(F)F,Potency,[1],inactive
same,Potency,[2],inactive
same,Potency,[3],inactive
same,Potency,[9],inactive
same,Potency,[4],inactive
same,outcome,[5],inactive
same,Potency,[6],inactive
same,outcome,[7],inactive
O=C(O)CCCOc1ccc(Cl)cc1Cl,Potency,[8],inactive
same,Potency,[4],inactive
Cc1ncc(C[n+]2csc(CCO)c2C)c(N)n1,Potency,[8],inactive
same,Potency,[2],inactive
same,Potency,[3],inactive
same,Potency,[9],inactive
same,Potency,[4],inactive
same,outcome,[5],inactive
same,Potency,[6],inactive
same,outcome,[7],inactive
CCCCC1C(=O)NC(=O)N(C2CCCCC2)C1=O (stereo not given),Potency,[8],inactive
same,Potency,[2],inactive
same,Potency,[3],inactive
same,Potency,[9],inactive
same,outcome,[5],inactive
N#CC1(N=NC2(C#N)CCCCC2)CCCCC1,Potency,[8],inactive
same,Potency,[2],inactive
same,Potency,[3],inactive
same,Potency,[9],inactive
same,outcome,[5],inactive
same,Potency,[6],inactive
same,outcome,[7],inactive
CC1(C)CC(=O)CC(C)(C)N1[O],Potency,[8],inactive
same,Potency,[2],inactive
same,Potency,[3],inactive
same,Potency,[4],inactive
same,outcome,[5],inactive
same,Potency,[6],inactive
same,outcome,[7],inactive
CCCN(CCC)C(=O)Cc1c(-c2ccc(Cl)cc2)nc2ccc(Cl)cn12,Potency,[2],inactive
same,Potency,[3],inactive
same,Potency,[9],inactive
same,Potency,[4],inactive
same,outcome,[5],inactive
same,Potency,[6],inactive
same,outcome,[7],inactive
CCc1ccccc1N,Potency,[8],inactive
same,Potency,[3],inactive
same,Potency,[9],inactive
same,Potency,[4],inactive
same,outcome,[5],inactive
C#C[C@]1(O)CC[C@H]2[C@@H]3CCC4=CC(=O)CCC4=C3C=C[C@@]21CC,Potency,[8],inactive
same,Potency,[9],inactive
same,Potency,[4],inactive
same,Potency,[6],inactive
same,outcome,[7],inactive
C[N+](C)(C)CC1CO1 (stereo not given),Potency,[8],inactive
same,Potency,[2],inactive
same,Potency,[9],inactive
same,Potency,[4],inactive
same,outcome,[5],inactive
same,Potency,[6],inactive
same,outcome,[7],inactive
CCN(C(C)=O)c1cccc(-c2ccnc3c(C#N)cnn23)c1,Potency,[8],inactive
same,Potency,[2],inactive
same,Potency,[3],inactive
same,outcome,[5],inactive
same,Potency,[6],inactive
same,outcome,[7],inactive
NCCc1cc(O)c(O)cc1O,Potency,[1],inactive
same,Potency,[10],inactive
same,Potency,[2],inactive
same,Potency,[3],inactive
same,Potency,[4],inactive
same,outcome,[5],inactive
same,Potency,[6],inactive
same,outcome,[7],inactive
N#CC(C#N)=C(C#N)C#N,Potency,[1],inactive
same,Potency,[10],inactive
same,Potency,[2],inactive
same,Potency,[3],inactive
same,Potency,[9],inactive
same,Potency,[4],inactive
same,outcome,[5],inactive
same,Potency,[6],inactive
same,outcome,[7],inactive
O=[N+]([O-])/C=C/c1ccccc1,Potency,[8],inactive
same,Potency,[2],inactive
same,Potency,[3],inactive
same,Potency,[9],inactive
same,Potency,[4],inactive
same,outcome,[5],inactive
same,Potency,[6],inactive
same,outcome,[7],inactive
CC(C)(C)N(NC(=O)c1ccc(Cl)cc1)C(=O)c1ccccc1,Potency,[8],4.83 µM (active)
same,Potency,[2],inactive
same,Potency,[3],inactive
same,Potency,[9],inactive
same,outcome,[5],inactive
same,Potency,[6],inactive
same,outcome,[7],inactive
COc1ccc2c(c1OC)C(=O)O[C@H]2[C@@H]1c2cc3c(cc2CCN1C)OCO3,Potency,[1],inactive
same,Potency,[10],inactive
same,Potency,[2],inactive
same,Potency,[3],inactive
same,Potency,[9],inactive
same,Potency,[4],inactive
same,outcome,[5],inactive
same,Potency,[6],inactive
same,outcome,[7],inactive
O=S(=O)(c1ccccc1)c1ccccc1,Potency,[8],inactive
same,Potency,[3],inactive
same,Potency,[9],inactive
same,Potency,[4],inactive
same,outcome,[5],inactive
same,Potency,[6],inactive
same,outcome,[7],inactive
CCCCCCCCCCCCN=C(N)N,"activity change, negative = cytotoxicity",[8],-1.52% [at 3.27 µM] (inactive)
same,"activity change, negative = cytotoxicity",[2],1.32% [at 3.27 µM] (inactive)
same,"activity change, negative = cytotoxicity",[3],0.561% [at 3.27 µM] (inactive)
same,"viability change, negative = cytotoxic",[9],-21.8% [at 2.72 µM] (inactive)
same,"activity change, negative = cytotoxicity",[4],-9.54% [at 2.72 µM] (inactive)
same,activation,[5],1.13% [at 2.72 µM] (inactive)
same,"activity, negative = inhibition",[6],1.26% [at 1.81 µM] (inactive)
same,activation,[7],0.32% [at 2.04 µM] (inactive)
